Consider 28 sequences from publication PMC5700166.

Assay in all cases: protein-binding microarray (PBM); PBM: ~300 nM protein, 6 mM HEPES pH 7.8, 80 mM KCl, 0.5 mM EDTA, 0.5 mM EGTA, 6% glycerol, 35 ng/ul poly-dIdC, 1% milk, 1 h, room temperature; Ap Aiptasia and Nv Nematostella (sea anemones) / Co Capsaspora / Aq Amphimedon (sponge) / Dm Drosophila / Hu human; RHD is the Rel homology domain; high values mean tight binding
Holding throughout (conditions): dsDNA, one strand shown

For assay [1], the target named is T1, GST-Ap-NF-kB RHD (Exaiptasia pallida (Aiptasia), UniProt A0A913YAJ5 2-422).
T1 sequence: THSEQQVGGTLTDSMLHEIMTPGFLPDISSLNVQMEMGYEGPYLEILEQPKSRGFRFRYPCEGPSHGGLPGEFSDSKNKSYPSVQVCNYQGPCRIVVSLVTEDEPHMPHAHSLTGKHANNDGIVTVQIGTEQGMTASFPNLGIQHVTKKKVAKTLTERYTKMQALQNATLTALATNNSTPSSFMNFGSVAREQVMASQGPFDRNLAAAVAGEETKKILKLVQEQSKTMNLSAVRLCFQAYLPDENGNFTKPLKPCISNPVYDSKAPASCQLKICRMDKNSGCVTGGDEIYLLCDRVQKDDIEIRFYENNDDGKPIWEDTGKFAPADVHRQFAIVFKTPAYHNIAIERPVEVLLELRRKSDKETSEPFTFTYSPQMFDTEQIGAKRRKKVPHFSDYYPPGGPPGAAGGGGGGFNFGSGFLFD

Assay [2] addresses T2, GST-Nv-NF-kB (Cys allele) (Nematostella vectensis, UniProt E5G601 2-411).
T2 sequence: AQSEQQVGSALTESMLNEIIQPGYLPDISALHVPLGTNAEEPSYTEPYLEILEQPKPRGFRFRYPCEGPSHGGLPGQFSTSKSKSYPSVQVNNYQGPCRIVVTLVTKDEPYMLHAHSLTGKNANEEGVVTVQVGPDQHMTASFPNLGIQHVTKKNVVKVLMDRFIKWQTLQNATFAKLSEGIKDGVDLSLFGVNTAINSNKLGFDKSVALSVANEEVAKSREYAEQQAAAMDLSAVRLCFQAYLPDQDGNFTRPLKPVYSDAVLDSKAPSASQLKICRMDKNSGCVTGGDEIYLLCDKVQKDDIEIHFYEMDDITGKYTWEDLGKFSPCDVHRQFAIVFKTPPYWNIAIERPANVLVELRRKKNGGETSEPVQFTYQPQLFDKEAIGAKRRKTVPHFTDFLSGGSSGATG

The target of assay [3] is T3, GST-Co-NF-kB (Capsaspora owczarzaki, UniProt F1ARL5 200-546).
T3 sequence: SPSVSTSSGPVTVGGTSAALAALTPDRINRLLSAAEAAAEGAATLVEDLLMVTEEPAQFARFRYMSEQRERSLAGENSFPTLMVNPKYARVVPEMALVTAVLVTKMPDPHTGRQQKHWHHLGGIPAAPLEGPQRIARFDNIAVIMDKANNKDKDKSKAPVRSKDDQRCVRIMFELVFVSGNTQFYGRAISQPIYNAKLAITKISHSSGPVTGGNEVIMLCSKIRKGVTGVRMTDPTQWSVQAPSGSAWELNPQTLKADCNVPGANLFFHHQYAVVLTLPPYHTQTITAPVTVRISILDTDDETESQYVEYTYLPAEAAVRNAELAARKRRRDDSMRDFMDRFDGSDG

In assay [4] the target is T4, GST-Dm-Relish (Drosophila melanogaster, UniProt Q94527 99-473).
T4 sequence: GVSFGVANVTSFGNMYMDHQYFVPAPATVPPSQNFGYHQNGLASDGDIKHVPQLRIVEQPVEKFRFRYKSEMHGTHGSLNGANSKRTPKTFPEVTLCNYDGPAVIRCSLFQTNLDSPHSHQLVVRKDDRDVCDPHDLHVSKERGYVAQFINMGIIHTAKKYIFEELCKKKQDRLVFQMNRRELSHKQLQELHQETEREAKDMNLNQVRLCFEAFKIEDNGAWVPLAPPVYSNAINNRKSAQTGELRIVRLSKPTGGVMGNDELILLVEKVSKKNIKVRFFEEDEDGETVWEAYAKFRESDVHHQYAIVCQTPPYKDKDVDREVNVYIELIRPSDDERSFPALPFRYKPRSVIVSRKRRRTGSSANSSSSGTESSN

The target of assay [5] is T5, GST-Aq-NF-kB (Amphimedon queenslandica, UniProt A9Y5G7 2-389).
T5 sequence: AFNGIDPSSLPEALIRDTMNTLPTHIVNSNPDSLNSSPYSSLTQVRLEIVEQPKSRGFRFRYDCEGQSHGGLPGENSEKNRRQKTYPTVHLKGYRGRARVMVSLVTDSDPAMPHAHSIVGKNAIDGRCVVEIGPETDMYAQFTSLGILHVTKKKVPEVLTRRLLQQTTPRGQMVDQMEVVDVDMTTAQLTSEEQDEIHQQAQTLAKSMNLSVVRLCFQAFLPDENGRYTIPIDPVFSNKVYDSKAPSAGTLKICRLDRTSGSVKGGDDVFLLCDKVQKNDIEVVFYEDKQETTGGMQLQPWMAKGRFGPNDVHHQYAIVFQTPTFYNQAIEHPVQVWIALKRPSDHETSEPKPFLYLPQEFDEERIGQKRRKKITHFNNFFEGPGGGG

For “CCGATTAACATCAAAAAATGCCCTGATGTTAATCGGGTCTTGATTCGCTTGACGCTGCTG”, the binding signal came to 2.08 z-score in assay [1]; 3.03 z-score in assay [2]; 1 z-score in assay [3]; 3.67 z-score in assay [4]; 4.05 z-score in assay [5].
The matching figures for “CCGATTAACATCACAATACCCCCTGATGTTAATCGGGTCTTGATTCGCTTGACGCTGCTG”: 7.39 z-score, 4.51 z-score, 4.26 z-score, 4.2 z-score and 4.87 z-score.
The like results for “CCGATTAACATCAAGGGGGAGGGTGATGTTAATCGGGTCTTGATTCGCTTGACGCTGCTG” were, in that order, 4.24 z-score, 3.46 z-score, 4.4 z-score, 3.15 z-score and 4.42 z-score.
The matching figures for “CCGATTAACATCAGGGGAAGGGATGATGTTAATCGGGTCTTGATTCGCTTGACGCTGCTG”: 4.77 z-score, 4.77 z-score, 3.96 z-score, 1.68 z-score and 3.89 z-score.
In the case of “CCGATTAACATCAGAATTCCCGCTGATGTTAATCGGGTCTTGATTCGCTTGACGCTGCTG”, the binding signal in assay [1] turned out to be 3.59 z-score; in assay [2] it was 4.74 z-score; in assay [3], 3.87 z-score; in assay [4], 3.89 z-score; in assay [5] it was 3.98 z-score.
The like results for “CCGATTAACATCAGGGAAAAAACTGATGTTAATCGGGTCTTGATTCGCTTGACGCTGCTG” were, in that order, 2.85 z-score, 4.45 z-score, 5.17 z-score, 5.49 z-score and 5.31 z-score.
The like results for “CCGATTAACATCAAGTATTTCCCTGATGTTAATCGGGTCTTGATTCGCTTGACGCTGCTG” were, in that order, 3.79 z-score, 5.18 z-score, 4.22 z-score, 5.66 z-score and 5.42 z-score.
As for “CCGATTAACATCAGAACTTCCCATGATGTTAATCGGGTCTTGATTCGCTTGACGCTGCTG”, the binding signal in assay [1] stood at 2.63 z-score; in assay [2], 2.58 z-score; in assay [3], 1.5 z-score; in assay [4], 3.3 z-score; in assay [5], 2.91 z-score.
Consider “CCGATTAACATCACAAACGGGGCTGATGTTAATCGGGTCTTGATTCGCTTGACGCTGCTG”, for which the binding signal in assay [1] was 1.5 z-score; in assay [2], 2.75 z-score; in assay [3], 1.3 z-score; in assay [4], 1.33 z-score; in assay [5], 3.49 z-score.
The like results for “CCGATTAACATCACATTATCCCCTGATGTTAATCGGGTCTTGATTCGCTTGACGCTGCTG” were, in that order, 4.81 z-score, 5.05 z-score, 4.75 z-score, 2.4 z-score and 3.81 z-score.
The like results for “CCGATTAACATCACGAGTTTCCCTGATGTTAATCGGGTCTTGATTCGCTTGACGCTGCTG” were, in that order, 3.04 z-score, 4.31 z-score, 3.63 z-score, 1.16 z-score and 3.88 z-score.
Take “CCGATTAACATCAGGGGGTTAACTGATGTTAATCGGGTCTTGATTCGCTTGACGCTGCTG”: the binding signal in assay [1] was 5.36 z-score; in assay [2], 3.73 z-score; in assay [3] it was 2.64 z-score; in assay [4], 8.09 z-score; in assay [5], 5.06 z-score.
For “CCGATTAACATCAGGGAAATTCATGATGTTAATCGGGTCTTGATTCGCTTGACGCTGCTG”, the binding signal amounted to 4.54 z-score in assay [1]; 6.28 z-score in assay [2]; 4.15 z-score in assay [3]; 2.26 z-score in assay [4]; 5.94 z-score in assay [5].
For the sequence “CCGATTAACATCAGGGAATTCGATGATGTTAATCGGGTCTTGATTCGCTTGACGCTGCTG”, the binding signal in assay [1] stood at 3.01 z-score; in assay [2] it was 3.99 z-score; in assay [3], 2.25 z-score; in assay [4] it was 1.66 z-score; in assay [5], 3.01 z-score.
Consider “CCGATTAACATCAGGGATCACCCTGATGTTAATCGGGTCTTGATTCGCTTGACGCTGCTG”, for which the binding signal worked out at 3.86 z-score in assay [1]; 2.9 z-score in assay [2]; 1.02 z-score in assay [3]; 6.12 z-score in assay [4]; 5.65 z-score in assay [5].
The like results for “CCGATTAACATCAGGAACTACCCTGATGTTAATCGGGTCTTGATTCGCTTGACGCTGCTG” were, in that order, 2.97 z-score, 2.75 z-score, 1.33 z-score, 3.64 z-score and 5.04 z-score.
“CCGATTAACATCAGGCCATCCCCTGATGTTAATCGGGTCTTGATTCGCTTGACGCTGCTG”: the binding signal in assay [1] is 3.87 z-score; in assay [2], 4.02 z-score; in assay [3] it was 1.22 z-score; in assay [4] it was 7.89 z-score; in assay [5], 5.6 z-score.
As to “CCGATTAACATCAGGGGGAGTGATGATGTTAATCGGGTCTTGATTCGCTTGACGCTGCTG”, the binding signal in assay [1] came out at 5.05 z-score; in assay [2] it was 3.63 z-score; in assay [3], 3.71 z-score; in assay [4], 1.66 z-score; in assay [5], 3.44 z-score.
The matching figures for “CCGATTAACATCAGGCTTTTCCCTGATGTTAATCGGGTCTTGATTCGCTTGACGCTGCTG”: 2.62 z-score, 4.54 z-score, 2.51 z-score, 2.3 z-score and 6.49 z-score.
As to “CCGATTAACATCAAAAATCCCTATGATGTTAATCGGGTCTTGATTCGCTTGACGCTGCTG”, the binding signal in assay [1] turned out to be 5.18 z-score; in assay [2] it was 5.21 z-score; in assay [3], 1.39 z-score; in assay [4], 6.49 z-score; in assay [5], 5.85 z-score.
As for “CCGATTAACATCAGGGAATTATATGATGTTAATCGGGTCTTGATTCGCTTGACGCTGCTG”, the binding signal in assay [1] was 4.16 z-score; in assay [2], 6.68 z-score; in assay [3], 4.16 z-score; in assay [4] it was 3.26 z-score; in assay [5] it was 6.69 z-score.
Turning to “CCGATTAACATCAAGGGATTTCCTGATGTTAATCGGGTCTTGATTCGCTTGACGCTGCTG”, the binding signal came to 5.46 z-score in assay [1]; 5.12 z-score in assay [2]; 1.32 z-score in assay [3]; 7.74 z-score in assay [4]; 6.44 z-score in assay [5].
The like results for “CCGATTAACATCAGGGGACAACCTGATGTTAATCGGGTCTTGATTCGCTTGACGCTGCTG” were, in that order, 4.96 z-score, 4.76 z-score, 3.44 z-score, 3.96 z-score and 5.18 z-score.
The matching figures for “CCGATTAACATCAGGGAATCTCATGATGTTAATCGGGTCTTGATTCGCTTGACGCTGCTG”: 2.33 z-score, 3.41 z-score, 1.96 z-score, 1.4 z-score and 3.46 z-score.
The like results for “CCGATTAACATCACGTTCCCCCCTGATGTTAATCGGGTCTTGATTCGCTTGACGCTGCTG” were, in that order, 6.32 z-score, 5.07 z-score, 9.5 z-score, 4.11 z-score and 4.43 z-score.
As for “CCGATTAACATCATACCCCCCCATGATGTTAATCGGGTCTTGATTCGCTTGACGCTGCTG”, the binding signal in assay [1] is 4.97 z-score; in assay [2], 2.65 z-score; in assay [3] it was 5.26 z-score; in assay [4], 3.98 z-score; in assay [5], 3.92 z-score.
For the sequence “CCGATTAACATCAGGGAATATAATGATGTTAATCGGGTCTTGATTCGCTTGACGCTGCTG”, the binding signal in assay [1] turned out to be 3.2 z-score; in assay [2], 3.59 z-score; in assay [3], 3.13 z-score; in assay [4] it was 1.66 z-score; in assay [5], 3.14 z-score.
The matching figures for “CCGATTAACATCATCCCCCCCCATGATGTTAATCGGGTCTTGATTCGCTTGACGCTGCTG”: 6.69 z-score, 4.12 z-score, 7.34 z-score, 4.5 z-score and 5.38 z-score.
